Laboratory results published in PubChem BioAssay AID463173 (ICCB-Longwood Screening Facility, Harvard Medical School, 2010).
In all, about 52,000 compounds went through this assay and about 4,300 (8.3%) were called active. Cut-off read from the data, not from the text of the source: active = survival mostly below about 52% (no sharp cut-off); inactive = mostly above about 56%. The list comes from a sample in which actives are over-represented; it also holds similar structures and randomly drawn compounds.

Test system: DeltatarO mutant
Test: S. aureus survival, RN4220 and DeltatarO strains – OD600, teichoic acid synthesis inhibitors, primary screen (AID 463173)
Settings: S. aureus RN4220 wild type/DeltatarO growth, OD600, 18 h, active compounds read low, screened at 18.75 µg/mL (by protocol)

| SMILES | survival |
| --- | --- |
| CCCCC(=O)Nc1cc(-c2nc3cccnc3s2)ccc1C | 35% (active) |
| COc1ccccc1C(=O)OCc1cc(=O)n2nc(C3CCCCC3)sc2n1 | 97% (inactive) |
| O=C(NCCc1nc2ccccc2n1CCCOc1ccc(Cl)cc1)C1CCCCC1 | 24% (active) |
| Cc1ccc(-n2c(SCC(N)=O)nc3c(oc4ccccc43)c2=O)cc1 | 69% (inactive) |
| Cc1nn2c(=O)cc(COc3ccc(/C=C(\C#N)C(=O)Nc4ccc(F)cc4)cc3)nc2s1 | 58% (inactive) |
| O=C(CSc1ccccc1)NCc1ccc2c(c1)CCN2C(=O)c1ccc(F)cc1 | 88% (inactive) |
| COc1cc(C(=O)OCc2cc(=O)n3ccsc3n2)cc(OC)c1OC | -2% (active) |
| COc1ccc(CNC(=O)CCS(=O)(=O)c2cc(Br)cc3c2N(C(C)=O)C(C)C3)cc1 (configuration not stated) | 92% (inactive) |
| O=C(NCc1ccccc1)C1CCN(C(=O)NCc2ccccc2)CC1 | 90% (inactive) |
| CCOc1ccc(OCC(=O)Nc2c(C(=O)Nc3ccc(C)cc3)oc3ccccc23)cc1 | 73% (inactive) |
| CNC(=O)c1c(NC(=O)c2ccc(S(=O)(=O)N3CCCCC3)cc2)sc2c1CCC2 | 0% (active) |
| Cc1cccc(Nc2nc(-c3ccccc3)nc3ccccc23)c1 | 1% (active) |
| Cc1cccc(CC(=O)N2CC(=O)Nc3ccc(Br)cc3C2c2ccc(F)cc2)c1 (configuration not stated) | 43% (active) |
| Cc1cccc(N2CCN(CCCNC(=O)c3sc4ncccc4c3-n3cccc3)CC2C)c1 (configuration not stated) | 105% (inactive) |
| CC1=CCC(C(=O)Nc2nc3ccccc3s2)C(C(=O)O)C1 (configuration not stated) | 49% (inactive) |
| COCCNC(=O)c1nn(-c2ccc(Cl)cc2)nc1CO | 91% (inactive) |
| CCOC(=O)C1CCN(C(=O)c2ccc(-n3ccc4ccccc43)s2)CC1 | 72% (inactive) |
| CCOC(=O)c1c(C)[nH]c(C)c1S(=O)(=O)N1CCC(C(=O)NCc2ccccc2)CC1 | 81% (inactive) |
| CCc1cc2c(cc(C(=O)OC)n2Cc2nc(-c3ccc(C)cc3)oc2C)s1 | 26% (active) |
| Cc1ccc(Cn2c(=N)n(CC(=O)c3ccccc3)c3ccccc32)cc1 | 65% (inactive) |
| Cc1cccc(CCNC(=O)C2CCCN(S(=O)(=O)c3ccc4c(c3)oc(=O)n4C)C2)c1 (configuration not stated) | 102% (inactive) |
| O=C(c1cc2c(Cl)nc3ccccc3c2s1)N1CCCCC1 | 46% (active) |

| SMILES | survival |
| --- | --- |
| Cc1ccc(OCc2nc(-c3ccc(C(=O)N4CCN(c5ccc(Cl)cc5)CC4)cc3)oc2C)cc1 | 76% (inactive) |
| COc1ccc(Br)cc1C(=O)Nc1ccc(-c2nc3ncccc3o2)cc1C | 41% (inactive) |
| Cc1ccc(CNC(=O)c2cc3sccc3n2Cc2ccc(F)cc2)cc1 | 83% (inactive) |
| O=C(NCCc1ccc(Cl)cc1)c1ccc(CSCc2ccc(Cl)cc2)o1 | 83% (inactive) |
| Cc1ccc(CN(Cc2ccco2)c2cnc(S(C)(=O)=O)nc2C(=O)Nc2ccccc2Br)o1 | 44% (inactive) |
| COC(=O)CSc1ncc2c(n1)-c1ccccc1N(Cc1ccccc1C)S2(=O)=O | 99% (inactive) |
| CCc1ccc(OCCn2c(C3CC(=O)N(Cc4ccc(F)cc4)C3)nc3ccccc32)cc1 (configuration not stated) | 3% (active) |
| CCOc1ccc(NS(=O)(=O)c2ccc3[nH]cc(C(=O)N(C)C4CCCCC4)c(=O)c3c2)cc1 | 76% (inactive) |
| Cc1ccccc1CNC(=O)CCSCc1cnn(-c2ccccc2)c1-n1cccc1 | 64% (inactive) |
| Cc1ccc(CNC(=O)c2cc3c(s2)-c2ccccc2SC3)cc1 | 94% (inactive) |
| COc1ccc(-c2cc(C(=O)Nc3c(C)nn(Cc4ccc(F)cc4)c3C)no2)cc1OC | 59% (inactive) |
| Cc1ccccc1COC(=O)c1nn(-c2ccccc2)nc1N | -1% (active) |
| CCCCCCC1CCC(C(=O)NC(C(=O)O)C(C)C)CC1 (configuration not stated) | 49% (inactive) |
| COc1ccc(OC)c(NC(=O)Cc2coc3ccc(C(C)C)cc23)c1 | 73% (inactive) |
| COc1ccc(Br)cc1CNC(=O)c1ccc2c(c1)nc1n2CCC(C)C1 (configuration not stated) | 75% (inactive) |
| COc1ccccc1NC(=O)CSc1nc2ccccc2c(=O)n1CCC(=O)NC1CCCCC1 | 89% (inactive) |
| CC1=C(C(=O)Nc2cccc(C)c2C)C2(CCCCC2)OC1=O | 89% (inactive) |
| Cc1cc(C)cc(NC(=O)Cn2c(=O)n(C(C)C)c(=O)c3oc4ccccc4c32)c1 | 48% (inactive) |
| Cc1ccc(C=N/C(=N\NC(=O)c2ccccc2)c2ccccc2)o1 | 94% (inactive) |
| COc1cccc(NC(=O)CCNS(=O)(=O)c2ccc(Br)s2)c1 | 37% (active) |
| COc1ccc(NC(=O)C2CCCN2S(=O)(=O)c2ccc3nc(-c4ccccc4)[nH]c3c2)cc1 (configuration not stated) | 77% (inactive) |
| Cn1c(=O)n(C)c2cc(CNCc3ccccc3)ccc21 | 88% (inactive) |

| SMILES | survival |
| --- | --- |
| O=C(Nc1nnc(S(=O)(=O)N2CCCc3ccccc32)s1)c1ccccc1Cl | 28% (active) |
| O=S(=O)(NCCc1csc2nc(-c3ccccc3)nn12)c1ccc(Cl)s1 | 86% (inactive) |
| Cc1nn(C)cc1CN(C)C(=O)c1cc(-c2ccccc2)nc2ccc(Br)cc12 | 67% (inactive) |
| COc1ccc(N2CCN(C(=O)Cc3coc4ccc(C)cc34)CC2)cc1 | 105% (inactive) |
| CCc1cccc(NC(=O)Cn2c(=O)n(CCCCCC(=O)NCc3ccc(F)cc3)c(=O)c3sccc32)c1 | 63% (inactive) |
| COc1ccc(NC(=O)c2c(NC(=O)COc3ccc(Cl)cc3)sc3c2CCCCC3)cc1 | 135% (inactive) |
| COc1ccc(C)cc1NC(=O)CN1C(=O)COc2ccc(S(=O)(=O)N3CCOCC3)cc21 | 98% (inactive) |
| Cc1ccc(C(=O)N2CCc3cc(CNC(=O)c4ccnn4C)ccc32)cc1 | 91% (inactive) |
| COc1ccc(OC)c(NC(=O)c2cnn(-c3ccc(C)cc3)c2C2CCNCC2)c1 | 92% (inactive) |
| O=C(Nc1ccc2oc(-c3cccnc3)nc2c1)c1ccc(-c2ccc(OC(F)(F)F)cc2)o1 | 79% (inactive) |
| COc1ccc(C(=O)CC2(O)C(=O)N(Cc3ccccc3)c3ccc(Br)cc32)cc1 (configuration not stated) | 50% (inactive) |
| CCc1ccc2nc(N3CCN(C(=O)c4ccco4)CC3)sc2c1 | 86% (inactive) |
| O=C(Nc1nnc(S(=O)(=O)N2CCCC2)s1)c1ccc(F)cc1 | 111% (inactive) |
| Cc1ccc(-c2nc3ccccn3c2Nc2ccc3c(c2)OCCO3)s1 | 79% (inactive) |
| CCOC(=O)CSc1nc2sc3c(c2c(=O)n1CC)CCCC3 | 58% (inactive) |
| CCN1CCN(Cc2c(C)[nH]c3c(C)cc(C)cc3c2=O)CC1 | 59% (inactive) |
| CC(=O)Nc1ccc(NC2OC(=O)c3ccccc32)cc1 (configuration not stated) | 50% (inactive) |
| Cc1cccc(NC(=O)CSc2nc3ccccc3nc2N2CCOCC2)c1C | 51% (inactive) |
| CCc1nc2ccccc2n1CCCCOc1ccccc1C | 0% (active) |
| O=C(Cn1c(SCc2ccccc2F)nc2ccncc21)Nc1ccccc1C(F)(F)F | 66% (inactive) |
| CCN(C(=O)c1cc2c(=O)oc3ccccc3c2s1)c1cccc(C(F)(F)F)c1 | 145% (inactive) |
| O=C(Nc1nnc(S(=O)(=O)N2CCCCC2)s1)c1ccc(F)cc1 | 79% (inactive) |

| SMILES | survival |
| --- | --- |
| Cc1nn(C(=O)COc2ccccc2)c(C)c1Sc1ccccc1 | 115% (inactive) |
| COc1ccc(Cl)cc1NC(=O)CCc1nc(-c2ccccc2F)no1 | 20% (active) |
| COc1cccc(NC(=O)C(=O)NCCc2csc(-c3ccc(C(F)(F)F)cc3)n2)c1 | 94% (inactive) |
| CCOC(=O)/C(C#N)=C/c1ccc(-c2ccc(C)cc2)o1 | 98% (inactive) |
| Cc1ccc(CN2CCC(CNc3ncnc4onc(-c5ccc(Cl)cc5)c34)CC2)cc1 | 80% (inactive) |
| CCOc1ccc(C(=O)O)o1 | 94% (inactive) |
| COc1ccc(-n2c(SCc3nc(-c4ccc(Cl)cc4)no3)nnc2-c2ccncc2)cc1 | 49% (active) |
| CC(C)CCn1c(SCc2cccc(F)c2)nc2ccsc2c1=O | 87% (inactive) |
| Cc1ccc(-n2c(=O)c3c4c(sc3n(Cc3cc(=O)n5cc(Cl)ccc5n3)c2=O)CCC4)cc1C | 169% (inactive) |
| CCOC(=O)C1CCN(C(=O)c2nn(-c3ccc(OC)c(Cl)c3)c(=O)c3c2c2ccccc2n3C)CC1 | 76% (inactive) |
| O=C(Nc1ccc(Cl)cc1F)c1cc(S(=O)(=O)NCc2ccc3c(c2)OCO3)ccc1F | 77% (inactive) |
| CCSc1ncc(Cl)c(C(=O)Nc2sc(C(C)=O)c(C)c2C(=O)OC)n1 | 72% (inactive) |
| O=C(Oc1cccc(-n2cnnn2)c1)C1CCCCC1 | 94% (inactive) |
| Cc1cc(C)c(OCC(=O)Nc2cccc(-c3nc4ncccc4o3)c2)c(Br)c1 | 4% (active) |
| Cc1ccc(S(=O)(=O)Nc2cc3c(cc2NCc2ccccc2)n(C)c(=O)n3C)cc1 | 73% (inactive) |
| COc1cccc(C(=O)Nc2ccccc2C(=O)OCc2cc(=O)n3nc(C4CC4)sc3n2)c1 | 65% (inactive) |
| Cc1ccc(S(=O)(=O)N2CCCc3cc(NS(=O)(=O)c4cccc(Cl)c4)ccc32)cc1 | 68% (inactive) |
| CN(CC(=O)Nc1cccc(C#N)c1)S(=O)(=O)c1cc2c(cc1Cl)NC(=O)CO2 | 109% (inactive) |
| CC(C)Cn1c(SCC(N)=O)nc2ccccc2c1=O | 97% (inactive) |
| CCOC(=O)c1ccc(N2C(=O)c3n[nH]c(-c4cccs4)c3C2c2ccc(OC)cc2OC)cc1 (configuration not stated) | 76% (inactive) |
| CCOC(=O)Nc1ccc2c(c1)OCO2 | 79% (inactive) |
